Activity calls are given as the source filed them.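 Rule for the calls: active = at least 50% inhibition of LYPLA1 or LYPLA2 at 300 nM, with no off-target enzyme hit at any dose; inactive = under 50% inhibition on both enzymes, or any off-target hit.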

The test has as its system Anti-Targets. Description: LYPLA1/LYPLA2 inhibition and anti-target count – cell lysate, competitive ABPP, HEK293T proteome, set 2, selectivity assay for LYPLA1 inhibitor project, late-stage follow-up (AID 652018). The conditions noted are these: competitive ABPP FP-PEG-Rh gel; anti-targets hit, at 10 µM.

Regarding `O=C(CN1CCN(C(=O)n2ncc(-c3ccc(Br)cc3)n2)CC1)Nc1cc(C(F)(F)F)ccc1Cl`, the anti-target count stood at 0 and the outcome was inactive.

Turning to `O=C(N1CCN(c2ccc(Br)cc2)CC1)n1ncc(C(O)(c2ccccc2)c2ccccc2)n1`, the anti-target count worked out at 0 and the outcome was inactive.

Consider `COc1ccc(N2CCN(C(=O)n3ncc(C(O)(c4ccccc4)c4ccccc4)n3)CC2)cc1`, for which the anti-target count came to 1 and the molecule was called active.

`O=C(N1CCN(c2ccc(Cl)c(Cl)c2)CC1)n1ncc(C(O)(c2ccccc2)c2ccccc2)n1`: the anti-target count was 0 and the call was inactive.

On to `O=C(CN1CCN(C(=O)n2cc(C(O)(c3ccccc3)c3ccccc3)nn2)CC1)Nc1cc(C(F)(F)F)ccc1Cl`, for which the anti-target count was determined as 0 and the molecule was classed as inactive.

Regarding `COc1ccc(N2CCN(C(=O)n3nc(Br)nc3Br)CC2)cc1`, the anti-target count came to 0 and the outcome was inactive.

Turning to `O=C(CN1CCN(C(=O)n2nc(Br)nc2Br)CC1)Nc1cc(C(F)(F)F)ccc1Cl`, the anti-target count turned out to be 0 and the call was inactive.

As for `O=C(CN1CCN(C(=O)n2nc(Br)c(Br)n2)CC1)Nc1cc(C(F)(F)F)ccc1Cl`, the anti-target count was found to be 0 and the result was inactive.

On to `COc1ccc(N2CCN(C(=O)n3cc(C(O)(c4ccccc4)c4ccccc4)nn3)CC2)cc1`, for which the anti-target count worked out at 2 and the call was active.

For `O=C(CN1CCN(C(=O)n2cncn2)CC1)Nc1cc(C(F)(F)F)ccc1Cl`, the anti-target count amounted to 0 and the result was inactive.

Regarding `COc1ccc(N2CCN(C(=O)n3ccnn3)CC2)cc1`, the anti-target count turned out to be 0 and the molecule was called inactive.

On to `O=C(CN1CCN(C(=O)n2ncc(-c3ccc(-c4ccccc4)cc3)n2)CC1)Nc1cc(C(F)(F)F)ccc1Cl`, for which the anti-target count was 0 and the outcome was inactive.

For `COc1ccc(N2CCN(C(=O)n3nccn3)CC2)cc1`, the anti-target count came to 0 and the result was inactive.

For `COc1ccc(N2CCN(C(=O)n3ncc(-c4ccc(OC(F)(F)F)cc4)n3)CC2)cc1`, the anti-target count stood at 0 and the molecule was classed as inactive.

In the case of `O=C(CN1CCN(C(=O)n2cc(-c3ccc(OC(F)(F)F)cc3)nn2)CC1)Nc1cc(C(F)(F)F)ccc1Cl`, the anti-target count amounted to 0 and the outcome was inactive.

As for `O=C(CN1CCN(C(=O)n2ncc(C(O)(c3ccccc3)c3ccccc3)n2)CC1)Nc1cc(C(F)(F)F)ccc1Cl`, the anti-target count amounted to 1 and the call was active.

With `COc1ccc(N2CCN(C(=O)n3cc(-c4ccc(OC(F)(F)F)cc4)nn3)CC2)cc1`, the anti-target count was 0 and the outcome was inactive.

Regarding `COc1ccc(N2CCN(C(=O)n3ncc(-c4ccccc4)n3)CC2)cc1`, the anti-target count worked out at 0 and the result was inactive.

In the case of `COc1ccc(N2CCN(C(=O)n3nc(Br)c(Br)n3)CC2)cc1`, the anti-target count was found to be 2 and the molecule was called active.

As for `O=C(CN1CCN(C(=O)n2nccn2)CC1)Nc1cc(C(F)(F)F)ccc1Cl`, the anti-target count amounted to 0 and the molecule was classed as inactive.

Regarding `O=C(CN1CCN(C(=O)n2cc(-c3ccc(-c4ccccc4)cc3)nn2)CC1)Nc1cc(C(F)(F)F)ccc1Cl`, the anti-target count stood at 0 and the outcome was inactive.

Consider `O=C(CN1CCN(C(=O)n2ncc(-c3ccc(OC(F)(F)F)cc3)n2)CC1)Nc1cc(C(F)(F)F)ccc1Cl`, for which the anti-target count is 0 and the result was inactive.

For `COc1ccc(N2CCN(C(=O)n3cncn3)CC2)cc1`, the anti-target count is 0 and the call was inactive.

For the origin of these results see PubChem BioAssay AID652018 (The Scripps Research Institute Molecular Screening Center, 2013).
